The values that follow come from PubChem BioAssay (NCI).

Test systems include DU-145 prostate; K-562 leukemia; MALME-3M melanoma; MDA-MB-231 breast; RXF 393 renal; SF-268 CNS; SF-295 CNS; SF-539 CNS; UACC-257 melanoma; M14 melanoma.
Holding throughout (assay): NCI-60 one-dose screen, 48 h (100 = growth as untreated, 0 = no growth, -100 = all killed)
Common to all, as to details: 10 µM unless noted

“And” between values parts separate entries of the source, which are not always exact repeats. Equal entries are not always repeated. This is part of a sample that, as a whole, favours compounds with a hit. Of some 83,000 tested, about 20% had one in any assay.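 Note: values are percent growth. 100 is the growth of untreated cells, values between 100 and 0 indicate rising inhibition; between -100 and 0 indicates cell death.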 A number with no mark means an inactive call. The source made the active and inactive calls. How the source made its calls: active means growth percent below 10; inactive means the rest.

For `Cc1nnc(NS(=O)(=O)c2ccc(N=Nc3ccc(N)nc3N)cc2)s1`, the growth is 118% and 105% in the test on DU-145 prostate; 105% with K-562 leukemia; 110% with MALME-3M melanoma; 95.7% and 112% with MDA-MB-231 breast; 134% and 136% with RXF 393 renal; 115% and 106% with SF-268 CNS. In addition, the growth with SF-295 CNS is 127% and 102%; with SF-539 CNS it was 110% and 103%; in the test with UACC-257 melanoma it was 105% and 117%; with M14 melanoma, 101% and 108%.

Regarding `Nn1c(-c2ccc(Cl)cc2)nc2c(-c3ccc(Cl)cc3)nc3ccc(Cl)cc3c2c1=O`, the growth is -32.5% (active) in the test on DU-145 prostate; 18.5% with K-562 leukemia; 10.1% in the test on MALME-3M melanoma; 36.6% with MDA-MB-231 breast; 1.11% (active) with RXF 393 renal; 14.8% with SF-268 CNS. Moreover, the growth in the test on SF-295 CNS was 22.6%; in the test with SF-539 CNS it was 14.1%; in the test on UACC-257 melanoma, 3.36% (active); in the test on M14 melanoma it was -0.438% (active).

As for `C=C1C(=O)O[C@H]2[C@H]1CC/C(COC(=O)NCc1ccc(Cn3c(=O)sn(CCCI)c3=O)cc1)=C\CC[C@@]1(C)O[C@@H]21`, the growth in the test with DU-145 prostate was 13%; in the test with K-562 leukemia it was 4.22% (active); in the test with MALME-3M melanoma, -75.5% (active); in the test on MDA-MB-231 breast, 10.9%; in the test with RXF 393 renal, -5.91% (active); with SF-268 CNS, 75%. Besides, the growth is 99.3% in the test with SF-295 CNS, 40% with SF-539 CNS, 28.8% in the test with UACC-257 melanoma and -42% (active) in the test with M14 melanoma.

As for `CC(=O)c1c(C)nc2ccccc2c1/C=C/c1cccc(C)c1`, the growth was 88.2% in the test with DU-145 prostate; 16.1% with K-562 leukemia; 82.9% with MALME-3M melanoma; 63.5% in the test on MDA-MB-231 breast; 73.1% in the test on RXF 393 renal; 81.9% in the test with SF-268 CNS. In addition, the growth was 58% in the test on SF-295 CNS, 61.7% in the test with SF-539 CNS, 73.5% with UACC-257 melanoma and 46.3% with M14 melanoma.

As to `CN(C)CCN1C(=O)c2c(c3c4ccccc4n4c3c3c2c2ccccc2n3C2CC(O)C(O)C4(C)O2)C1=O` (stereo not given), the growth was 16.9% in the test on DU-145 prostate; 11.4% in the test on K-562 leukemia; 23.5% in the test with MALME-3M melanoma; 58.4% with MDA-MB-231 breast; 29.9% in the test with RXF 393 renal; 35.2% with SF-268 CNS. Also, the growth with SF-295 CNS was 8.95% (active); with SF-539 CNS, 24.3%; in the test with UACC-257 melanoma, 34.7%; in the test with M14 melanoma, 23.9%.

As to `Nc1nc2c(s1)CCc1cn(S(=O)(=O)c3ccccc3)cc1-2`, the growth in the test on DU-145 prostate was 100% and 114%; with K-562 leukemia, 88.6% and 88.2%; in the test on MALME-3M melanoma, 107% and 98%; with MDA-MB-231 breast, 80.5% and 112%; in the test with RXF 393 renal, 100% and 110%; with SF-268 CNS it was 80.6% and 97.7%. Besides, the growth was 94.6% and 106% with SF-295 CNS; 90.9% and 97.8% in the test on SF-539 CNS; 86.6% and 112% with UACC-257 melanoma; 90.4% and 101% in the test on M14 melanoma.

On to `CCN1C(=O)/C(=c2\sc3n(c2=O)C2C(NN=3)N(CC)C(=O)N2CC)c2ccccc21` (stereo not given), for which the growth is 7% (active) in the test on DU-145 prostate; 7.63% (active) in the test with K-562 leukemia; 49.5% with MALME-3M melanoma; 23.9% in the test on MDA-MB-231 breast; -7.21% (active) with RXF 393 renal; 61.7% with SF-268 CNS. The growth is 9.43% (active) in the test with SF-295 CNS, -20.9% (active) in the test on SF-539 CNS, 96.5% in the test with UACC-257 melanoma and 46.2% in the test with M14 melanoma.

As for `O=C(NCCCN1CCCCC1)c1ccc(-c2nc3ccc4[nH]ncc4c3c3c2CCCC3)cc1`, the growth was 51.3% in the test on DU-145 prostate; 16.7% in the test with K-562 leukemia; 70.8% in the test with MALME-3M melanoma; 54.9% in the test on MDA-MB-231 breast; 28.5% with RXF 393 renal; 54.2% in the test with SF-268 CNS. Also, the growth is 55.3% with SF-295 CNS, 43.8% in the test on SF-539 CNS, 97.2% with UACC-257 melanoma and 57.3% with M14 melanoma.

On to `O=C([C@H]1C[C@H]1c1ccc(S(F)(F)(F)(F)F)cc1)N1CCN(c2cc(Cl)ccc2C(F)(F)F)CC1`, for which the growth was 104% in the test with DU-145 prostate; 74.2% in the test on K-562 leukemia; 89.7% in the test on MALME-3M melanoma; 97.2% in the test on MDA-MB-231 breast; 91.8% in the test on RXF 393 renal; 90.2% in the test on SF-268 CNS. Further, the growth with SF-295 CNS is 92.6%; with SF-539 CNS, 107%; with UACC-257 melanoma, 94.9%; in the test with M14 melanoma, 90.7%.

Regarding `CS(=O)(=O)Nc1cc(-c2ccc3ncnc(Nc4ccc(F)c(Cl)c4)c3c2)cnc1Cl`, the growth with DU-145 prostate is 16.3%; in the test with K-562 leukemia, 18.7%; in the test on MALME-3M melanoma, -15.5% (active); in the test with MDA-MB-231 breast it was 5.12% (active); in the test on RXF 393 renal, -34.2% (active); in the test with SF-268 CNS it was 12.3%. The growth in the test on SF-295 CNS was -17.5% (active); in the test on SF-539 CNS it was 6.35% (active); in the test with UACC-257 melanoma, 4.62% (active); with M14 melanoma, 5.92% (active).
